Results reported in PubChem BioAssay AID1259420 (Broad Institute, 2018).
Values joined by “and” are separate entries in the source; they are usually repeats but may differ in a detail not shown here. Equal values may be shown once. About 250 (25%) of roughly 1,000 compounds were called active. About 31% were inconclusive and are not listed. The rule behind the calls is not given here. A selection follows. Results with a measured potency or affinity are listed apart.

test: T. gondii intracellular growth, IFN-gamma absent, dose response, cell-based (AID 1259420); settings: Toxoplasma gondii growth in host cells, no IFN-gamma; at 19.5 µM unless noted;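 note: host cells were HeLa; final incubation lasted 72 hours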

SMILES | max activity
Cn1nc2c(c1C(=O)Nc1ccc(N3CCCCC3)c(F)c1)CCCC2 | 25.8% [at 10 µM] (inactive)
Cc1ccccc1-c1ccc([C@H]2[C@@H](CO)N3C(=O)CN(C(=O)c4ccncc4)C[C@@H]23)cc1 | -13.9% [at 0.16 µM] (inactive)
CN(C)C1CCN(Cc2cccc(C#N)c2)C(C(=O)O)C1 (stereo not given) | 8.23% (inactive)
Cc1nnsc1CN(C)Cc1[nH]c2ccc(F)cc2c1C | 12.6% [at 0.16 µM] (inactive)
CC(C)NC(=O)N1CC(=O)N2[C@H](CO)[C@H](c3ccc(/C=C/c4ccccc4)cc3)[C@@H]2C1 | 20.9% (inactive)
COc1ccc(-c2nc(NCCN3CCC(C)CC3)c3ccccc3n2)cc1 | 5.6% [at 10 µM] (inactive)
COc1ccc(-c2nc(NCCN3CCOCC3)c3ccccc3n2)cc1 | 8.12% (inactive)
COc1ccc(-c2ccc([C@H]3[C@H]4CN(Cc5ccccc5)CC(=O)N4[C@H]3CO)cc2)cc1 | 43.4% (inactive)
COc1ccc(-c2nc(NCCN3CCN(C)CC3)c3ccccc3n2)cc1 | 12.8% (inactive)
COc1ccc(-c2nc(NCCCN3CCCC3)c3ccccc3n2)cc1 | 7.2% (inactive)
CC(c1cc2ccccc2s1)N(O)C(N)=O (stereo not given) | -4.76% [at 5 µM] (inactive)
CN1[C@H](CO)[C@@H]2c3ccccc3N(C(=O)C3CCCCC3)C[C@@H]21 | -10.7% [at 0.3 µM] (inactive)
O=S(=O)(c1ccccc1)N1CCCCN2[C@@H](CO)[C@H](c3ccc(C#CC4CCCC4)cc3)[C@@H]2C1 | 49.6% (inactive)
O=S(=O)(c1cccs1)N1CCCCN2[C@@H](CO)[C@@H](c3ccc(/C=C/c4ccccc4)cc3)[C@@H]2C1 | 38.2% (inactive)
C/C=C/c1ccc([C@@H]2[C@@H](CO)N3CCCCN(CCC(F)(F)F)C[C@@H]23)cc1 | 39.6% (inactive)
C/C=C/c1ccc([C@H]2[C@@H](CO)N3CCCCN(S(=O)(=O)c4ccc(OC)cc4)C[C@H]23)cc1 | 19.6% (inactive)
CCC[C@@]1(CCc2ccccc2)CC(=O)C([C@H](CC)c2cccc(NS(=O)(=O)c3ccc(C(F)(F)F)cn3)c2)C(=O)O1 (stereo not given in full) | 6.55% [at 10 µM] (inactive)
Cc1ccc(-c2ccc([C@H]3[C@@H](CO)N4C(=O)CN(C(=O)NC(C)C)C[C@@H]34)cc2)cc1 | -19.8% [at 5 µM] (inactive)
COCCC(=O)c1cc2c(s1)CCN2Cc1cccnc1 | -10.9% [at 0.6 µM] (inactive)
CN1CCC(=C2c3ccccc3C=Cc3ccccc32)CC1 | 23.8% (inactive)
N#C[C@@H]1[C@H](c2ccc(C#Cc3cccc(F)c3)cc2)[C@H](CO)N1C(=O)C1CCOCC1 | 23.4% (inactive)
N#C[C@H]1[C@@H](c2ccc(C3=CCCCC3)cc2)[C@@H](CO)N1C(=O)Nc1ccccc1F | 15.8% [at 10 µM] (inactive)
N#C[C@H]1[C@H](c2ccc(C#Cc3ccccc3F)cc2)[C@@H](CO)N1C(=O)c1cccnc1 | -12.3% [at 10 µM] (inactive)
COc1cccc(C#Cc2ccc([C@H]3[C@@H](C#N)N(C(=O)c4ccccn4)[C@@H]3CO)cc2)c1 | 21.5% (inactive)

SMILES | max activity
CCCNC(=O)N1C[C@@H]2N[C@H](C1)C2c1ccc(-c2ccccc2C)cc1 (stereo not given in full) | 14.1% (inactive) and 25.2% (inactive)
N#C[C@H]1[C@H](c2ccc(C#Cc3cccc(F)c3)cc2)[C@@H](CO)N1C(=O)C1CCOCC1 | 10.6% (inactive)
N#C[C@H]1[C@@H](c2ccc(-c3cccnc3)cc2)[C@@H](CO)N1C(=O)Nc1ccc(F)cc1 | 7.86% (inactive)
COc1ccc(-c2ccc([C@H]3[C@H](C#N)N(C(=O)NC(C)C)[C@H]3CO)cc2)cc1 | 23.7% (inactive)
CC(C)C#Cc1ccc([C@@H]2[C@H]3CN(S(=O)(=O)c4ccccc4)CC(=O)N3[C@H]2CO)cc1 | 15.9% (inactive)
CN1C[C@H]2CN(Cc3ccc4c(c3)OCO4)CCC[C@@]2(C(=O)O)C1 | -10.3% [at 5 µM] (inactive)
CS(=O)(=O)N1CC(=O)N2[C@H](CO)[C@@H](c3ccc(C#CCC4CCCC4)cc3)[C@@H]2C1 | 58.7% (inactive)
CC(C)C#Cc1ccc([C@H]2[C@H](CO)N3C(=O)CN(C(=O)NC4CCCC4)C[C@@H]23)cc1 | -11.2% (inactive)
COc1ccccc1-c1ccc([C@H]2[C@H](CO)N[C@@H]2C#N)cc1 | 29.5% (inactive)
COc1ccccc1C#Cc1ccc([C@H]2[C@@H](CO)N3CCCCN(C(=O)C4CCC4)C[C@@H]23)cc1 | -3.84% [at 0.16 µM] (inactive)
COc1ccccc1C#Cc1ccc([C@@H]2[C@@H](CO)N3CCCCN(C(=O)C4CCC4)C[C@H]23)cc1 | 18.4% [at 10 µM] (inactive)
N#Cc1cccc(-c2ccc([C@H]3[C@H]4CN(Cc5ccccc5F)CCCCN4[C@H]3CO)cc2)c1 | 25.1% (inactive)
N#Cc1cccc(-c2ccc([C@@H]3[C@H]4CN(Cc5ccccc5F)CCCCN4[C@H]3CO)cc2)c1 | -16.7% [at 0.6 µM] (inactive)
O=C(C1CCC1)N1C[C@@H]2N[C@H](C1)C2c1ccc(/C=C/c2ccccc2)cc1 (stereo not given in full) | -22.2% [at 0.3 µM] (inactive)
NCCNC(=O)c1nc(-c2ccc(Br)o2)no1 | 7.54% [at 0.08 µM] (inactive)
O=C(Cc1cccnc1)N1CC(=O)N2[C@@H](CO)[C@H](c3ccc(C4=CCCCC4)cc3)[C@@H]2C1 | 18.9% [at 0.16 µM] (inactive)
Cc1nc2c(cnn2-c2ccccc2)c(=O)n1-c1cccc2ccccc12 | -11.1% [at 10 µM] (inactive)
CCS(=O)(=O)N1CCc2nc(-c3cccc(F)c3)nc(NC3CC3)c2C1 | -10.7% [at 2.6 µM] (inactive)
COCC1(C(=O)N2CCc3c(nc(-c4ccccc4)[nH]c3=O)C2)CCC1 | 24.5% (inactive)
Cc1ccc(CN2C[C@@H]3C[C@H](C(=O)Nc4ccccc4)[C@@H](C2)O3)cc1 | 4.12% [at 0.6 µM] (inactive)
CC(C)CNC(=O)[C@H]1C[C@H]2CN(Cc3cccc(Cl)c3)C[C@H]1O2 | 13.8% [at 0.3 µM] (inactive)
CC(C)(C)c1nc2ccccc2c2nnc(SCc3ccccn3)n12 | 9.04% [at 0.3 µM] (inactive)
CN1CCN(Cc2cnc3n2CCN(CC2CCOCC2)C3)CC1 | 22.9% [at 1.2 µM] (inactive)
CN(C)C(=O)CN1CCOCC2(CCN(CC3CCOC3)CC2)C1 (stereo not given) | 12.7% (inactive)

SMILES | max activity
CN1CCCN(C(=O)c2cc3c(c4ccccc4n3CC3CC3)n2S(C)(=O)=O)CC1 | 25.4% (inactive)
O=C(c1cnccn1)N1CC(=O)N2[C@H](CO)[C@H](c3ccc(/C=C/c4ccccc4)cc3)[C@@H]2C1 | 9.53% [at 10 µM] (inactive)
COC12CC(COC(=O)c3cncc(Br)c3)CN(C)C1Cc1cn(C)c3cccc2c13 (stereo not given) | -18.1% [at 1.2 µM] (inactive)
CC(=O)NCc1nnn2c1CN(c1ncccn1)CCC2 | -8.02% [at 0.6 µM] (inactive) and 9.77% [at 0.6 µM] (inactive)
CC(C)NC(=O)N1CC[C@@H]2[C@H]1c1cc(-c3ccc(F)cc3)ccc1N(C)[C@H]2CO | 11.4% [at 10 µM] (inactive)
CCC(=O)N1CC[C@@H]2[C@H]1c1cc(-c3ccc(C#N)cc3)ccc1N(C)[C@H]2CO | -11.1% [at 0.6 µM] (inactive)
COc1cccc(-c2ccc3c(c2)[C@@H]2[C@@H](CCN2C(=O)c2ccccc2F)[C@@H](CO)N3C)c1 | 24% (inactive)
CN1c2ccc(C#Cc3cccnc3)cc2[C@@H]2[C@@H](CCN2C(=O)c2cccc(F)c2)[C@H]1CO | 5.34% (inactive)
COc1ccc(-c2ccc3c(c2)[C@@H]2[C@@H](CCN2C(=O)c2ccncc2)[C@H](CO)N3C)cc1 | -18.6% [at 5 µM] (inactive)
CCC(=O)N1CC[C@@H]2[C@@H](CO)N(C)c3ccc(-c4ccc(C#N)cc4)cc3[C@@H]21 | -14.1% [at 1.2 µM] (inactive)
NC(N)=N/N=C/c1c(Cl)cccc1Cl | -13.6% [at 2.35 µM] (inactive)
C=CCN1C(=O)CCCC12CCCN(S(=O)(=O)Cc1ccccc1)C2 (stereo not given) | -8.38% [at 10 µM] (inactive)
CN(C)CCNC(=O)c1c2c(NCc3cccnc3)ncnc2n2ccccc12 | 8.13% [at 10 µM] (inactive)
CCN1Cc2c(C(=O)Nc3ccc(C)cc3)ncn2-c2ccccc2S1(=O)=O | -12.3% [at 0.16 µM] (inactive)
CC(C)N1c2ccc(F)cc2[C@@H]2CN(C(=O)c3ccco3)CC[C@H]21 | 9.4% (inactive)
Cc1ccccc1-c1ccc([C@@H]2[C@@H](CO)N3CCCCN(S(=O)(=O)Cc4ccccc4)C[C@H]23)cc1 | 6.43% [at 10 µM] (inactive)
Cc1ccoc1C(=O)N1CC[C@H]2CO[C@@H](CN3CCN(C)CC3)[C@@H]2C1 | -13% (inactive)
COc1ccc(C[C@H]2CN(C(=O)c3ccnn3C)CC[C@H]2OC)cc1 | -12.6% [at 5 µM] (inactive)
O=C(Nc1ccccc1)[C@@H]1[C@@H](CO)[C@@H]2Cn3c(ccc(C4=CCCCC4)c3=O)[C@@H]2N1Cc1cocn1 | -11.6% [at 10 µM] (inactive)
CCOCC1CC2(CCN(C(=O)COc3ccc(C)cc3)CC2)CO1 (stereo not given) | -10.4% [at 5 µM] (inactive)
CCN1CC2(CCN(C(=O)COc3ccccc3)CC2)COc2ccccc2S1(=O)=O | -3.38% [at 2.6 µM] (inactive)
CC(C)n1ncc(NC(=O)Cn2ccc(-c3ccc(C(F)(F)F)cc3)n2)n1 | -7.47% [at 0.3 µM] (inactive)
